From PMC4336329 (PLoS ONE, 2015)
The whole screen tested about 310,000 compounds, of which about 14,000 (4.5%) showed an effect of 50% or more. Effects have a minus sign here. Only a selection was taken, and strong results are over-represented in it overall.

target: human ether-à-go-go-related gene (hERG) potassium channel (human, UniProt Q12809); experiment: primary screen, population patch clamp on CHO cells stably expressing hERG; higher = less effect of the substance
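Also: peak tail current of the secondary pulse compared with the same well before compound.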

Chain of human ether-à-go-go-related gene (hERG) potassium channel (Q12809 whole entry, looked up): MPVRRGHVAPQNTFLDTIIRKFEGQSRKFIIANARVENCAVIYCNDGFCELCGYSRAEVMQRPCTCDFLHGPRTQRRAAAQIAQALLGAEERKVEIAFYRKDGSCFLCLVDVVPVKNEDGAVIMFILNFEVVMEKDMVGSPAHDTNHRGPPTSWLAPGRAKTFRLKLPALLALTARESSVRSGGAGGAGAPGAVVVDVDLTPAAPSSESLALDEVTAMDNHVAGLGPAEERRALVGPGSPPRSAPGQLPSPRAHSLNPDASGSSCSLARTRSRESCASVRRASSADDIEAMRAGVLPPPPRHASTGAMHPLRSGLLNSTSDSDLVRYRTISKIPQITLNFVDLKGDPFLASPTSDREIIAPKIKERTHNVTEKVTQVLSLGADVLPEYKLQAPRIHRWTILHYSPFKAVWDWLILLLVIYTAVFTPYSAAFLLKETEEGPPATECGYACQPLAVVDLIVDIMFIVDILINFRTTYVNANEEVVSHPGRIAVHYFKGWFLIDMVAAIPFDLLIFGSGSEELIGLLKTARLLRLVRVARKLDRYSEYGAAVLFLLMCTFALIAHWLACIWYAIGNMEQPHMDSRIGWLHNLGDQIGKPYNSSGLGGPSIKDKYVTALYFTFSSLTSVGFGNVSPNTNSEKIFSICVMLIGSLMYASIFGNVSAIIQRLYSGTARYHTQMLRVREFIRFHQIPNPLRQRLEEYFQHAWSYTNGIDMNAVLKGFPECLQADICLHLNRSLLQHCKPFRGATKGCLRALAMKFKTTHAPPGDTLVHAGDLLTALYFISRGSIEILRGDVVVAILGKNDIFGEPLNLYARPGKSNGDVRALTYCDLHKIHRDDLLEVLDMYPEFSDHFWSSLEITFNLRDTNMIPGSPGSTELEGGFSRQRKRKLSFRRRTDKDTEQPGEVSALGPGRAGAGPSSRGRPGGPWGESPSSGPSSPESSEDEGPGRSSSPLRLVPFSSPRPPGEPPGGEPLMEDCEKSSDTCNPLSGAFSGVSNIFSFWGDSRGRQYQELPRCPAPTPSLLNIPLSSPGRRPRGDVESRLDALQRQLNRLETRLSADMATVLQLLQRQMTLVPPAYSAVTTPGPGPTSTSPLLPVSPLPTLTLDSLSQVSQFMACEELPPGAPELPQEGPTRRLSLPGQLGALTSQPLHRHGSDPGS

SMILES	hERG current change (%, negative = inhibition) at 10uM
NC(=O)c1c(NC(=O)c2cccnc2)sc2c1CCCC2	17.5%
CCOc1ccccc1CN1CCN(Cc2ccon2)CC1CCO (stereo not drawn)	-42.6%
CC(=O)N(CCC1(C(C)C)CCOC(C)(C)C1)C(C)c1cccs1 (stereo not drawn)	-2.41%
Cc1ccc(Sc2cc(C(=O)NCCN(C)C)c3ccccc3n2)cc1	-93.9%
O=C(NCCCn1ccnc1)/C(=C\c1ccccc1F)NC(=O)c1ccccc1	-75%
CCOC(=O)N1CCC(N(CCN(C)C)C(=S)Nc2cccc(C)c2)CC1	4.81%
CCCOc1ccc(C2C(=O)N(C3CCCCCC3)CC(=O)N2Cc2ccco2)cc1OC (stereo not drawn)	-36.7%
O=C(CCS(=O)CCC(=O)NCc1ccccc1)NCc1ccccc1	17.7%
O=C(N/C=N/O)C(c1ccccc1)c1ncc(C(F)(F)F)cc1Cl (stereo not drawn)	3.35%
CN(CCC#N)C(=S)Nc1ccc(Oc2ccccc2)cc1	-28.6%
CCNC(=O)NC(=O)C(C)OC(=O)Cc1coc2cc3c(cc12)CCC3 (stereo not drawn)	26.6%
COc1ccc(CN2CCOCCOCCN(Cc3ccc(OC)cc3)CCOCCOCC2)cc1	-77.3%
Cc1ccc(NC(=O)Cc2ccc(Cl)c(Cl)c2)cc1S(=O)(=O)N(C)C	7.88%
O=C1c2ccccc2C(=O)N1C(CO)C(O)c1ccc([N+](=O)[O-])cc1 (stereo not drawn)	-5.29%
CN(C(=O)N1CCN(c2ccccn2)CC1)c1ccccc1	7.47%
OC1CCC(Nc2ncnc3sccc23)CC1 (stereo not drawn)	13.2%
COc1cccc(CN2CCN(Cc3cccc4nonc34)CC2CCO)c1 (stereo not drawn)	-66.3%
Nn1c(SCc2cccc(F)c2)nnc1-c1cccnc1	9.33%
Cc1ccccc1CCNCc1cc2cccc(C)c2[nH]c1=O	-52.2%
COc1cccc(OCC(=O)N2CCN(C)CC2)c1	-10.1%
Cc1c(Cl)cccc1NC(=O)C1CCCN(S(C)(=O)=O)C1 (stereo not drawn)	22%
Nc1nc2nonc2nc1N	15.3%
COC(=O)CCn1nnc(-c2ccc(C)cc2)n1	12.3%

SMILES	hERG current change (%, negative = inhibition) at 10uM
CC(=O)N1c2ccc(S(=O)(=O)N3CCC(C(=O)NC4CCC(C)CC4)CC3)cc2CC1C (stereo not drawn)	17.3%
CC(=O)c1ccc(N2CCN(C(=O)C3CCCN(S(=O)(=O)c4c(C)[nH]c(=O)[nH]c4=O)C3)CC2)cc1 (stereo not drawn)	23.4%
N#CCC(=O)NNc1c([N+](=O)[O-])cc(C(F)(F)F)cc1[N+](=O)[O-]	28.8%
CCOC(=O)C1=C(C)NC(=O)NC1	-3.56%
Cc1cc(Nc2ccc(C)c(C)c2)c2ccccc2n1	-66.9%
COc1ccccc1C(=O)O/N=C(\c1ccccc1)c1ccncc1	-14.4%
CN(CC1CCN(CCc2cccc(C(F)(F)F)c2)CC1)C(=O)c1ccc(F)cc1F	-69.9%
Cc1ccc(C(=O)c2oc3ccccc3c2N)cc1	-7.77%
COc1ccc(CSc2nc3ccccc3c(=O)n2CCCN2CCOCC2)cc1F	-53.4%
O=S(=O)(c1ccccc1)N1CCN=C1SCc1ccc(Cl)c(Cl)c1	-2.01%
O=C(COC(=O)c1cnccn1)Nc1ccc2c(c1)OCO2	7.23%
Cc1ccc(/C=N/NC(=O)c2cc3c(ccc4ccccc43)o2)cc1[N+](=O)[O-]	3.49%
CCN(CC(=O)Nc1c(F)cccc1F)C(=O)C1CCCN(C(=O)c2ccc(Cl)cc2)C1 (stereo not drawn)	-31.5%
Cc1oc(-c2cccs2)nc1CN1CC[C@@](O)(c2ccccc2)[C@H]2CCCC[C@@H]21	11.8%
Cc1ccc(NC(=O)c2sc3nc4c(c(-c5ccco5)c3c2N)CCC4)cc1	11.6%
COc1cccc(/C=C/C(=O)NCCc2ccc(OC)c(OC)c2)c1	-16.3%
COc1cccc(-c2nc3n(n2)C(c2cccs2)C(C(=O)Nc2cccnc2)=C(C)N3)c1 (stereo not drawn)	-72.3%
COc1cc(S(=O)(=O)NCCN2CCOCC2)ccc1-n1cnnn1	17.5%
Cc1c(C(=O)N2CCCCC2)c(S(=O)(=O)Nc2cccc(Br)c2)c(C)n1C	-4.02%
CCOC(=O)N1CCN(CC(=O)N2c3ccccc3CC2C)CC1.O=C(O)C(=O)O (stereo not drawn)	10.4%
Fc1cnc(Cl)nc1N1CCN(c2ccccc2)CC1	-17.4%
COC(=O)c1[nH]c(C)c(/C(O)=C2\C(=O)C(=O)N(CCN3CCOCC3)C2c2ccc(C)o2)c1C (stereo not drawn)	-6.49%
